The nature of experiment [1]: NCI Yeast Anticancer Drug Screen. Data for the rad50 strain (AID 155).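 Further: 0% = growth of vehicle-only cultures of the same strain.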 Particulars: S. cerevisiae rad50 strain growth inhibition; at 50.0 µM; hits give high values. The method in brief:
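Vehicle-treated cultures provide the reference for the growth inhibition reported for compound-exposed, repair-deficient yeast.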

The nature of experiment [2]: NCI Yeast Anticancer Drug Screen. Data for the mec2-1 strain (AID 157). Particulars: S. cerevisiae mec2-1 strain, at 50.0 µM, hits give high values. Summed up: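 Strain: mec2-1 (DNA repair/cell cycle alteration). Compound exposure, then growth measured; inhibition expressed relative to vehicle.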
The nature of experiment [3]: NCI Yeast Anticancer Drug Screen. Data for the sgs1 mgt1 strain (AID 161).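 Further: 0% = growth of cultures given vehicle only.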 Particulars: S. cerevisiae sgs1 mgt1 strain, at 50.0 µM, hits give high values. The method in brief: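 Test agents were incubated with a DNA-repair-mutant yeast strain. Growth was then read and compared against vehicle-treated controls.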
Experiment [4] can be described thus: NCI Yeast Anticancer Drug Screen. Data for the cln2 rad14 strain (AID 165).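 Further: 0% = growth equal to vehicle treated cultures.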 Particulars: S. cerevisiae cln2 rad14 strain, at 50.0 µM, hits give high values. Summed up: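 Compounds are applied to the cln2 rad14 yeast strain, and growth is then compared with that of vehicle-treated cultures to give inhibition.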
A short description of experiment [5]: NCI Yeast Anticancer Drug Screen. Data for the bub3 strain (AID 167). The settings on record: S. cerevisiae bub3 mutant strain, at 50.0 µM, hits give high values. The method in brief:
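Mutant yeast screening strain plus compound; vehicle-treated cultures serve as the 0% inhibition reference.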

The nature of experiment [6]: NCI Yeast Anticancer Drug Screen. Data for the mlh1 rad18 strain (AID 175). The settings on record: S. cerevisiae mlh1 rad18 strain growth inhibition; at 50.0 µM; hits give high values. The method in brief:
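Read-out is yeast growth inhibition, calculated against vehicle-only controls. The compound was applied to a strain engineered with DNA damage repair alterations.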

SMILES strings stand for the structures. The panel holds about 79,000 compounds, 15% with a hit somewhere; the sample as a whole holds those more often. Values without a mark were called inactive. Activity calls are given as the source filed them. No stated cut-off is given here; in the data, active means growth inhibition above about 70%; inactive means the rest.

For `COc1cc2c(C)cc(=O)oc2c(OCC(O)CN2CCCC2)c1OC` (stereo not given), the growth inhibition in experiment [1] was -0.75%; in experiment [2] it was 14%; in experiment [3], -5.75%; in experiment [4], 1.35%; in experiment [5] it was -4.35%; in experiment [6], -5.25%.

On to `COC1OC(CO)C(O)C(OCc2ccccc2)C1OCc1ccccc1` (stereo not given), for which the growth inhibition is -4.35% in experiment [1]; 0.5% in experiment [2]; -5.35% in experiment [3]; -10.3% in experiment [4]; -7.4% in experiment [5]; -19.3% in experiment [6].

Take `CC1c2ccccc2Cn2cc3c(c21)C(=O)c1cccc(OP(=O)(O)OCc2ccccc2)c1C3=O` (stereo not given): the growth inhibition is 2.2% in experiment [1]; 12.6% in experiment [2]; 13.1% in experiment [3]; 3.45% in experiment [4]; 5.1% in experiment [5]; 11.9% in experiment [6].

Turning to `CC(=O)Nc1ccc2c(c1)C(=O)c1cc(Cl)ccc1-2`, the growth inhibition in experiment [1] was 0.25%; in experiment [2], -6.05%; in experiment [3] it was 5.75%; in experiment [4], -28.1%; in experiment [5], -2.05%; in experiment [6] it was -9.35%.

With `CC(C)=C1CC(C)(C)N=C1CCN1CCOCC1`, the growth inhibition in experiment [1] was -12.3%; in experiment [2], -20.6%; in experiment [3], -12.5%; in experiment [4] it was -6%; in experiment [5] it was -11.3%; in experiment [6] it was -24.6%.

Turning to `O=[N+]([O-])c1ccc(N=CNc2ccc([N+](=O)[O-])cc2)cc1`, the growth inhibition in experiment [1] was -15.9%; in experiment [2] it was -13.1%; in experiment [3], -1.5%; in experiment [4] it was -12%; in experiment [5], 17.1%; in experiment [6], -6.65%.

For the compound `Cc1nc(C(=O)N=C(N)N)c(N)nc1-c1ccccc1`, the growth inhibition in experiment [1] was -22.6%; in experiment [2], -4.3%; in experiment [3], -7.7%; in experiment [4] it was -28.2%; in experiment [5], -4.8%; in experiment [6] it was -4%.

Regarding `CC#CC(O)(C(=O)OCCCN(C)C)C1CCCCC1` (stereo not given), the growth inhibition in experiment [1] was 12.4%; in experiment [2], 3.55%; in experiment [3] it was 3.85%; in experiment [4], 2.25%; in experiment [5] it was 8.3%; in experiment [6] it was 9.25%.

On to `O=C1c2c(ccc3c2CCCC3)CC12Cc1ccc3c(c1C2=O)CCCC3`, for which the growth inhibition in experiment [1] was 20.1%; in experiment [2] it was 13.8%; in experiment [3], -0.85%; in experiment [4], 23.9%; in experiment [5] it was 7%; in experiment [6], 12.1%.

In the case of `O=c1[nH]cc(F)c(=O)n1-c1ccco1`, the growth inhibition in experiment [1] is 42.6%; in experiment [2] it was 67.5%; in experiment [3] it was 79.8% (active); in experiment [4], -0.55%; in experiment [5] it was 52.2%; in experiment [6], 34.9%.

Consider `C1CCC(N=C2N(C3CCCCC3)C(=NC3CCCCC3)N2C2CCCCC2)CC1`, for which the growth inhibition in experiment [1] was 4.7%; in experiment [2], -28.3%; in experiment [3] it was -7.2%; in experiment [4], -19.6%; in experiment [5], -20.6%; in experiment [6], -4.35%.

Consider `CC(=O)Oc1ccccc1C(OC(C)=O)OC(C)=O`, for which the growth inhibition in experiment [1] is 31.8%; in experiment [2], 5.2%; in experiment [3], 12.5%; in experiment [4] it was -20.1%; in experiment [5], 2.05%; in experiment [6] it was 34.4%.

For `COc1c(O)c(O)c2c(c1O)C(=O)c1cc(C)cc(O)c1C2=O`, the growth inhibition was -16.3% in experiment [1]; -27% in experiment [2]; -22.7% in experiment [3]; -8.45% in experiment [4]; -30% in experiment [5]; -19.4% in experiment [6].

For the compound `COc1cccc(C=Nc2ccc(N(C)C)cc2)c1O.COc1cccc(C=Nc2ccc(N(C)C)cc2)c1O.[Co]`, the growth inhibition was 31.4% in experiment [1]; 5.55% in experiment [2]; 14.6% in experiment [3]; 2.9% in experiment [4]; 8.25% in experiment [5]; -2.3% in experiment [6].

For `N=C(N)n1ncc(Cl)c(Cl)c1=O`, the growth inhibition in experiment [1] is 30.8%; in experiment [2] it was 36.2%; in experiment [3] it was 33.9%; in experiment [4], 30.4%; in experiment [5], 38.9%; in experiment [6] it was 41.5%.

For `C=CCC1=C(C)C[C@@H]2CCC(=O)C=C12`, the growth inhibition was 9.05% in experiment [1]; -24.9% in experiment [2]; -8.5% in experiment [3]; 11.2% in experiment [4]; -13% in experiment [5]; 5.5% in experiment [6].

For the compound `COc1cc(NCC2COc3c(ccc(OC)c3OC)C2=O)c([N+](=O)[O-])cc1OC` (stereo not given), the growth inhibition in experiment [1] was 9.35%; in experiment [2], 20.2%; in experiment [3], 8.15%; in experiment [4] it was 15.4%; in experiment [5] it was -5.3%; in experiment [6] it was 21.4%.

Take `Cc1cc(C(C)(C)C)cc(C)c1[N+](=O)[O-]`: the growth inhibition is 18.7% in experiment [1]; -7.55% in experiment [2]; -17.9% in experiment [3]; 8.2% in experiment [4]; -7.1% in experiment [5]; 7.25% in experiment [6].

For the compound `Cc1cc(=O)oc2c1c(C)nn2-c1cccc(Cl)c1`, the growth inhibition in experiment [1] was -14.5%; in experiment [2], -13.2%; in experiment [3], 4.05%; in experiment [4] it was -60.9%; in experiment [5], -5.1%; in experiment [6], -1.85%.

Regarding `N#CNC(=Nc1ccccc1)[N](C#N)[Sn]([c]1ccccc1)([c]1ccccc1)[c]1ccccc1`, the growth inhibition in experiment [1] is 98.7% (active); in experiment [2], 98.3% (active); in experiment [3] it was 99.2% (active); in experiment [4], 98.7% (active); in experiment [5], 96.5% (active); in experiment [6] it was 98.6% (active).

For the origin of these results see PubChem BioAssay (NCI).
